Paper PMC4552634, “A New Set of Chemical Starting Points with Plasmodium falciparum Transmission-Blocking Potential for Antimalarial Drug Discovery” (PLoS ONE, 2015)
The whole screen tested about 13,000 compounds, of which about 3,200 (25%) showed an effect of 50% or more. The list shows a part of the results.

tested on: P. falciparum stage V gametocytes; parameters: BacTiter-Glo ATP luminescence viability of purified stage V gametocytes in 384-well plates, per cent inhibition versus DMSO; settings: 48 h, 5 µM; inhibitor

| SMILES | % Inhibition |
| --- | --- |
| O=c1cc(NCCCNCc2cc3c(Cl)cccc3s2)[nH]c2ccccc12 [TCMDC-140333] | -87.93% |
| NC(=O)c1cccc(C(=O)Nc2cccc(-c3ccc(-c4nc5ccc(C(F)(F)F)cc5[nH]4)cc3)c2)c1 [TCMDC-132202] | -50.53% |
| CC(Cc1ccc(OCCCCOc2ccccc2)cc1)NCCC1CCCN1C (centres unmarked) [TCMDC-140017] | 116.2% |
| c1csc(-c2ccc3c(c2)CC(NCc2c[nH]c4cnccc24)C3)c1 (centres unmarked) [TCMDC-134833] | 42.25% |
| O=C1NC(C(=O)Nc2ccccc2)C(c2ccccc2)S1 (centres unmarked) [TCMDC-131740] | 2.02% |
| COc1ccccc1N1CCN(C(C(=O)NCc2cccc(F)c2)c2ccc(C)cc2)CC1 (centres unmarked) [TCMDC-135502] | 14.65% |
| COc1cc(F)c2ncc(Cl)c([C@H](O)CN3CCC(NCc4ccc5c(n4)NC(=O)CO5)CC3)c2c1 [TCMDC-135487] | 8.334% |
| COc1ccc2nc3cc(Cl)ccc3c(Nc3ccc(O)c(CN4CC5CCC(CC5)C4)c3)c2c1.Cl [TCMDC-142013] | -78.53% |
| Cc1ccccc1C1CCN(C2CCC(NC(=O)c3ccc(-c4ccccc4)s3)CC2)CC1 (stereo not drawn) [TCMDC-134113] | -48.7% |
| Cc1cc(NC(=O)c2cccs2)ccc1OC1CCN(Cc2ccc(C#N)cc2)CC1 [TCMDC-133954] | 61.72% |
| C=C[C@]1(C)C[C@@H](OC(=O)c2n[nH]c3ccccc3c2=O)[C@]2(C)[C@H](C)CC[C@]3(CCC(=O)[C@H]32)[C@@H](C)[C@@H]1O [TCMDC-141325] | 0.6377% |
| NC(=O)c1cc2nc(Nc3ccc(F)cc3)nc(NC3CCC3)c2[nH]1 [TCMDC-137003] | -67.45% |
| CN1CCN(CC(O)CNC(=O)Nc2ccc(Cl)cc2)CC1 (stereo not drawn) [TCMDC-134633] | 21.11% |
| CS(=O)(=O)CCNCc1ccc(-c2cc3c(Nc4ccc(OCc5cccc(F)c5)c(Cl)c4)ncnc3s2)[nH]1 [TCMDC-135511] | -19.72% |
| O=C(/C=C/c1ccc(-c2nc3cc(F)c(F)cc3[nH]2)cc1)NCc1ccc(Cl)c(Cl)c1 [TCMDC-140462] | 80.74% |
| Cc1ccc(-n2ncc(C(=O)Nc3cc(Cl)cc(Cl)c3)c2C2CCNCC2)cc1C [TCMDC-124409] | 57.45% |
| O=C(NCCCCN1CCC(c2cccc3ccccc23)CC1)c1ccc(NC(=O)c2ccc(Cl)cc2)cc1 [TCMDC-138340] | -11.24% |
| Cn1nc(-c2ccc(NC(=O)Nc3cc(C(F)(F)F)ccc3F)cc2)c2cnc(NCCCCN3CCCC3)nc21 [TCMDC-141585] | 81.15% |
| O=C(NC1CCCCN(Cc2ccccc2O)C1)c1ccc(-c2ccccc2)cc1 (centres unmarked) [TCMDC-141746] | 61.29% |
| CN(C)CCOc1ccc(NC(=O)Nc2ccnc3c(Br)cccc23)cc1Cl [TCMDC-140325] | 18.67% |
| CCNc1cc(C(=O)N[C@@H](Cc2ccccc2)[C@H](O)CNCCc2cccc3ccccc23)cc(N2CCCC2=O)c1 [TCMDC-134568] | -9.566% |
| O=C(NC1CCN(Cc2ccccc2O)C1)c1ccc(-c2ccccc2)cc1 (centres unmarked) [TCMDC-141747] | 74.99% |

| SMILES | % Inhibition |
| --- | --- |
| COc1ccc(CNCCc2cccs2)cc1-c1ccc(S(=O)(=O)NCCN2CCCC2)cc1 [TCMDC-132475] | 76.8% |
| Nc1nc(F)nc2nc[nH]c12 [TCMDC-124283] | 4.967% |
| CC(=O)c1ccccc1C(=O)N1CCOc2ccc(C(O)C(c3ccccc3)c3ccccc3)cc2C1 (centres unmarked) [TCMDC-124667] | -12.26% |
| Cc1cc(CN2CCCN(c3ccc4c(c3)CCN(Cc3ccc(-c5ncc[nH]5)cc3)CC4)CC2)n(C)n1 [TCMDC-136550] | 22.45% |
| CCCCCCCN1CC[C@@H](CCCc2ccnc3ccc(OCCCCNC(N)=O)cc23)[C@@H](CC)C1 [TCMDC-139835] | 110.9% |
| Cc1noc(C)c1-c1cccc(CNCc2cccc(-c3cccc(-c4nc5cccc(C)c5[nH]4)c3)c2)c1.O=C(O)C(F)(F)F [TCMDC-133050] | -47.47% |
| CCCCCCN1CCC(NCc2ccc(CN(C)C)cc2)CC1 [TCMDC-141662] | 16.26% |
| O=C(Nc1ccc(CCN2CCC(c3nc(COCC(F)(F)F)c(-c4ccccc4)o3)CC2)cc1)c1ccc(F)cc1 [TCMDC-131904] | -33.25% |
| CCN(CC)CCN(Cc1ccc(-c2ccc(C(F)(F)F)cc2)cc1)C(=O)Cn1c(CCc2cccc(F)c2F)cc(=O)c2c1CCCC2 [TCMDC-141327] | 62.98% |
| CC(C)(C)COC(=O)c1ccc(NC(=O)N[C@@H](Cc2ccc(O)cc2)C(=O)NC2CCN(Cc3ccc(O)cc3)C2)cc1 (stereo partly drawn) [TCMDC-135356] | -84.6% |
| COc1ccc(Nc2nc(NCc3ccc(-n4ccnc4)cc3)cc(-c3ccc(OC)cc3)n2)cc1 [TCMDC-134025] | -3.76% |
| Cc1nnc(N2C(=N)SC(=Cc3ccc(-c4ccc(OC(F)(F)F)cc4)o3)C2=O)s1 [TCMDC-124487] | 0.8925% |
| CCOC(=O)c1cc(C(=O)OC)c2ccccn12 [TCMDC-124299] | 4.818% |
| COc1ccc(NC(=O)NC2CCN(CCCCCNC(=O)/C=C/c3ccc(Cl)c(Cl)c3)CC2)cc1 [TCMDC-135709] | -22.99% |
| Cc1cccc2[nH]c(-c3ccc(-c4cccc(NC(=O)c5cnccc5C(F)(F)F)c4)cc3)nc12 [TCMDC-137117] | -14.87% |
| COc1ccc(-c2cc(NCc3ccc(-n4ccnc4)cc3)nc(Nc3ccccc3)n2)cc1 [TCMDC-133466] | 0.1166% |
| Nc1ncc(-c2cccc(OCc3ccccc3)c2)cc1-c1nnc2ccc(Cl)nn12 [TCMDC-134853] | -7.115% |
| COc1cc2nccc(Nc3ccc(OCc4ccc(NC(C)=O)cc4)cc3)c2cc1OC.Cl [TCMDC-138198] | -13.16% |
| O=C(/C=C/c1ccccc1)N1CCOC(CCN2CCC(c3ccccc3)CC2)(c2ccc(Cl)c(Cl)c2)C1 (stereo not drawn) [TCMDC-135350] | 15.63% |
| O=C(N[C@@H](CC1CCCCC1)C(=O)NCCN1CCOCC1)c1ccc(O)c(-c2ccc(Cl)c(Cl)c2)c1 [TCMDC-140854] | 37.92% |
| O=C(CCCCCNC(=O)c1ccc(O)c(-c2ccc(Cl)c(Cl)c2)c1)NC1CCCc2ccccc21 (centres unmarked) [TCMDC-140866] | 4.143% |
| NC(N)=Nc1nc(-c2ccc(N=C(N)N3CCC[C@H]3CN3CCCC3)cc2)cs1 [TCMDC-139612] | 25.87% |
